Molecules are shown by their SMILES. About 2,700 (4%) of roughly 68,000 compounds showed an effect of 50% or more. This excerpt belongs to a sample that is enriched for strong results.

This assay has as its system Plasmodium berghei. Briefly: Screen against P. berghei liver stage (PbLuc), transformed with Luciferase, at 2uM. The class given is functional, HepG2. To be noted: tested at 2 uM.
On to `CN(CCCN1CCCC1)[C@@H]1c2ccccc2C2(CCNCC2)[C@H]1O`, for which the INHIBITION is recorded as 9.18%.
For `O=C(CC(F)(F)F)Nc1cc(F)ccc1OCC1CCCO1` (stereo not given) the value was 56.03%.
For `O=C(Cc1cccs1)N1CCCC(CNS(=O)(=O)Cc2ccccc2)C1` (stereo not given) the value was -40.36%; for `CN(C(=O)C1CCN(Cc2cnc3ccccn23)CC1)c1ccccc1`, 4.07%.
For `CNC(=O)c1cccnc1NCc1ccc(-n2cccn2)cc1` the value was -6.98%.
For `Cc1cc(C)n(CCC2CC(=O)Nc3cc(O)c(C)cc32)n1` (stereo not given), the INHIBITION was -32.52%.
For `CN(C)S(=O)(=O)N1CC[C@]2(O)CCN(c3cc(C#N)ccn3)C[C@@H]2C1` the value was 57.68%.
For `Cc1nc(CCNC(=O)NCC(c2ccco2)N(C)C)cs1` (stereo not given) the value was 34.73%; for `Cc1cccc(CN2CC[C@@H]3[C@@H]2CCN3C(=O)c2cc(C)on2)n1`, 26.01%; for `NC(=O)COc1ccc(CN2CCNC(C(=O)NC3CC3)C2)cc1Cl` (stereo not given), 32.69%.
The value for `CC(C)[C@@H]1CN(C(=O)C2(c3ccccc3)CC2)C[C@H]1C(=O)O` was 69.67%; that for `Cn1c(Cn2cccn2)nnc1C1CCN(Cc2ccccc2Cl)CC1` was 15.75%.
As to `CC(=O)c1c(C)nn(CC(=O)Nc2ccc(F)cc2)c1C`, the INHIBITION is recorded as -16.43%.
For `Cc1c(C(C)NC2CCN(C(C)C)CC2)cnn1-c1ccc(F)cc1F` (stereo not given) the value was 14.82%; for `Cc1nnc(SCCC(=O)N(C)Cc2ccc(Cl)s2)[nH]1`, 55.36%; for `CCc1ccc(-c2c(C)c(-c3cnn(C)c3)nc(N)c2C#N)o1`, 49.25%.
With `Cc1ccc(N2CCCC(N(C)c3ncnc4c3CCC4)C2)nn1` (stereo not given), the INHIBITION was determined as -28.33%.
For `O=C(CN1CC(c2ccccc2)CC1=O)NCc1cc2n(n1)CCNC2` (stereo not given) the value was 66.18%; for `CC(=O)c1ccc(Cl)c(Cl)c1OCC(=O)NC(C)C`, 26.27%; for `CO[C@H]1CO[C@@]2(CCCN(C(=O)N3CCCC3)C2)C1`, 28.13%.
The value for `O=C(NCc1ccccc1OCC1CC1)C1CCOC1` (stereo not given) was 14.82%.
For `Cc1ccc(N(CC(=O)N2CCCCC2)C(=O)C2COCCO2)cc1` (stereo not given) the value was 72.49%; for `O=C(CCNS(=O)(=O)c1ccc(Cl)cc1)NCc1ccoc1`, -29.08%; for `Cc1ccc(C(=O)N2CCc3ncc(Cn4cccn4)n3CC2)cn1`, 16.43%.
In the case of `Clc1ccccc1OCCc1cc(C2CCNC2)n[nH]1` (stereo not given), the INHIBITION is listed as 16.14%.
The value for `Cn1ncc2c1CCCC2NCc1cccc(C(F)(F)F)c1` (stereo not given) was 13.24%.
For `CNc1nc2c(c(C(=O)N3CCCC3)n1)CN(Cc1cc(C)no1)CC2` the value was 10.63%; for `Cc1nc(NCC23CCCN2CCC3)cc(C2CCCNC2)n1` (stereo not given), 35.46%.
Consider `C=Cc1ccc(C(=O)NC2CCCc3nc(N(C)C)ncc32)cc1` (stereo not given), for which the INHIBITION stood at 34.61%.
The value for `CC(=O)NCc1cc2n(n1)CCN(Cc1ccccc1OC(F)(F)F)C2` was 27.52%; that for `Cc1cnn(C2CCCN(C(=O)c3ccccc3-n3cnnn3)C2)c1` (stereo not given) was -31.16%; that for `O=C1NC[C@@]2(C(=O)O)CN(Cc3cccc(CN4CCOCC4)c3)C[C@@H]12` was 34.46%.
For `COc1ccc(-c2csc3c2c(N)nc(=O)n3CC(N)=O)cc1` the value was 23.16%.
As for `CO[C@H]1CCN(C(=O)Cc2ccsc2)[C@@H]2CN(CC3CC3)C[C@H]12`, the INHIBITION came out at 22.16%.
For `O=C(NC1CC1)[C@H]1C[C@H]2OCC[C@H]2N(Cc2ccc3ccccc3n2)C1` the value was 0.91%; for `COc1ccc(C2(C(=O)N3C[C@@H](C(=O)O)[C@H](C(C)C)C3)CC2)cc1`, 17.2%.
For `c1ccc(OCc2nnn3c2CN(c2ncccn2)CCC3)nc1` the value was -7.52%.
`Cc1ncoc1C(=O)N1CC[C@@]2(C[C@H](NS(C)(=O)=O)CCO2)C1`: the INHIBITION is listed as -43.98%.
The value for `C[C@@H]1CN(Cc2ccccc2)CCN1C(=O)NCc1nccs1` was 14.83%; that for `Cc1[nH]c2c(C)ccc(C)c2c1CC(=O)NCCCNc1cccnc1` was -10.38%; that for `COc1ccc(C(=O)CCc2nc(C3CC3)no2)cc1` was 9.43%.
For `COc1ccccc1Oc1ncccc1CNC(=O)[C@H](N)CC(C)(C)C` the value was 62.39%.
The value for `CC(C)C(C)NC(=O)CCN1C(=O)CCc2cc(F)ccc21` (stereo not given) was 31.16%; that for `CN1CCC(c2n[nH]c(=O)n2-c2cccc(Cl)c2)CC1` was -8.16%.
Take `CCN1CC2(CC1=O)CN(Cc1ccccn1)CCN(C(C)=O)C2` (stereo not given): the INHIBITION is reported as 28.2%.
For `Cc1noc(CNc2ccc(OC(F)F)cc2OC(F)F)n1` the value was 57.23%; for `CCCc1cc(C(=O)N2CCC3(CC2)CN(CCN(C)C)C(=O)O3)no1`, 28.73%; for `CCc1ncncc1C(=O)Nc1ccc2ccn(CCN(C)C)c2c1`, 38.87%.
The value for `CC(=O)Nc1ccc2nc(-c3nccn3C[C@@H]3CCCO3)ccc2c1` was 25.13%; that for `O=C(CCCc1ccccn1)N1CCCC1c1noc(C2CC2)n1` (stereo not given) was 30.91%.
For `CC(=O)N1CCC2(CC1)CN(C(C)=O)CC21CCNC1=O` (stereo not given) the value was 24.36%; for `Cc1noc(C)c1CN1CCC2(CCN(Cc3cccc(F)c3)CC2)C1`, 24.04%; for `O=C1CO[C@@H]2CN(CC3CCOC3)C[C@H]2N1Cc1cccc(F)c1` (stereo not given in full), -12.84%.
Take `COc1ccc(C(C(=O)O)N2CCC(O)(c3cccnc3)CC2)cc1Cl` (stereo not given): the INHIBITION turned out to be 55.39%.
In the case of `Cn1cc(Br)c(=O)c(NS(=O)(=O)c2ccc(F)cc2)c1`, the INHIBITION is 55.04%.
As for `Cc1nccn1CCC1CCN(C(C)C)CC1`, the INHIBITION is 4.53%.
Consider `Cc1nc2sccn2c1C(=O)N1CCc2c(nc(N(C)C)[nH]c2=O)C1`, for which the INHIBITION amounted to 68.02%.
`COCCN1CCC2(CCN(C(=O)c3ccc(F)cc3)CC2)C1=O`: the INHIBITION stood at 4.59%.
The value for `Cc1cc(-c2nc(-c3cccc(CN4CCOCC4)c3)no2)no1` was 53.19%; that for `CCN(Cc1cccs1)C(=O)c1ccc(=O)n(C)c1` was 50.59%; that for `O=C(c1c[nH]c(=O)c(Cl)c1)N1CCc2ccccc2C1` was -15.11%.
The value for `Cc1ccc(C2CCCCCN2CCCS(C)(=O)=O)o1` (stereo not given) was 38.67%.
For `CCn1nc(C)c2c1cnn2CCNS(=O)(=O)c1ccccc1` the value was 0.36%; for `O=C(C1CC1)N1CCC2(CCN2Cc2ccc(F)cc2)C1` (stereo not given), 31.52%; for `CS(=O)(=O)NCC1CCCN(c2ccc(C#N)cn2)C1` (stereo not given), -0.3%.
As to `COc1ccccc1S(=O)(=O)N1CCC(Oc2cccnn2)CC1`, the INHIBITION is recorded as 33.61%.
As for `CSc1ccc(NCc2csc(CS(C)(=O)=O)n2)cc1F`, the INHIBITION is recorded as 28.95%.
The value for `CCCc1cc(CNC2CCN(c3nc(C)cc(C)n3)CC2)on1` was 58.59%; that for `CC(C)CNC(=O)[C@H]1CCS(=O)(=O)[C@@H]2CN(Cc3cccnc3)C[C@H]12` was 35.07%.
The value for `CC(C)OCCNC(=O)C1CCC(=O)N(C2CCCC2)C1` (stereo not given) was 28.95%.
For the compound `N[C@@H]1CCN(Cc2ccccc2CS(=O)(=O)c2ccccc2)C[C@H]1O`, the INHIBITION was found to be 83.98%.
In the case of `CC(Cc1ccc2c(c1)OCO2)c1cn(CCc2c[nH]cn2)nn1` (stereo not given), the INHIBITION is 46.58%.
The value for `CC(C)c1nnc(CN(C)C(c2ccccc2)c2ccc(F)cc2)o1` (stereo not given) was -7.07%; that for `CCN(Cc1cccc2c1OCO2)C(=O)NCCOC` was 25.61%.
The value for `O=C(Nc1cccnc1)C1CCN(c2cc(-n3ccnc3)ncn2)CC1` was 3.38%; that for `CCCN(CC(=O)OC)C(=O)c1sc(C)nc1C` was -1.29%.
The value for `COc1ccc(C)c2c1N(C(=O)c1cnc3onc(C)c3c1)CCC2` was 47.2%.
On to `CCN1CCN(S(=O)(=O)c2cc(C)c(Cl)cc2Cl)CC1`, for which the INHIBITION amounted to 26.09%.
The value for `O=C1CN([C@@H]2CC[C@@H](NS(=O)(=O)c3ccc(F)cc3)[C@H]2O)CCN1` was 22.95%; that for `CC(NC(=O)N1CCSC(C)(C)C1)c1noc(-c2ccccc2)n1` (stereo not given) was 29.13%.
Consider `CO[C@H]1CCN(C(=O)c2cc(C)on2)C[C@@H]1Cc1ccccc1`, for which the INHIBITION stood at 59.5%.
Turning to `COc1ccc(CN2CCc3sccc3C2C)cc1CN1CCOCC1` (stereo not given), the INHIBITION came out at 56.39%.
For `O=S(=O)(c1ccccc1)N1CCC2(CCCN2Cc2cccc(Cl)c2)C1` (stereo not given) the value was 35.26%.
The value for `CN(CCn1ccnc1-c1ccccn1)S(C)(=O)=O` was 35.52%; that for `Cc1cccc2c1NC1(CCCC1)NC2=O` was 19.81%; that for `COc1cc(N2CCC3(CC2)CC(N2CCOCC2)CO3)ncn1` (stereo not given) was 34.24%.
Consider `CCCc1cc(C(=O)N(C)Cc2cccc3cnccc23)n(C)n1`, for which the INHIBITION is given as 19.91%.
For `Cc1nc(N2CCOc3ccc(CO)cc3C2)c2nc(C)oc2n1` the value was 34.52%; for `Cc1nc(C2CCCN(C(=O)C3=NN(C(C)C)C(=O)CC3)C2)no1` (stereo not given), 21.24%.
For `Cc1nc(CN2CCC3(CC2)NC(=O)CC3c2ccccc2)cs1` (stereo not given) the value was 44.43%.
The value for `Cc1cc(C(O)CCNC(=O)c2ccc(Cl)s2)c(C)o1` (stereo not given) was -16.88%.
With `CN(C)C(=O)N1CC[C@@H](O)[C@@H]1Cc1ccccc1`, the INHIBITION stood at 48.52%.
As for `Cc1cc(CN(C)C2CCCN(Cc3noc(C)n3)C2)no1` (stereo not given), the INHIBITION turned out to be 80.46%.
For `COc1cccc(CN2CCC3(COCc4cnc(N(C)C)nc43)C2)c1` (stereo not given) the value was 23.93%; for `Cc1cncc(CN2CC[C@@](O)(CNC(=O)c3c[nH]cn3)[C@H](O)C2)c1`, 19.36%.
As to `c1cnc(-c2nn3c(CN4CCOCC4)nnc3s2)cn1`, the INHIBITION is given as 26.03%.
For `CCC(C)(C)NC(=O)CN1C=Nc2ccccc2S1(=O)=O` the value was 51.94%; for `CCc1n[nH]c(C(=O)NCCn2nccc2C)c1C`, 20.71%.
For `Cc1c(CN2CC[C@@H](N3CCC(O)CC3)[C@H](O)C2)[nH]c2ccc(Cl)cc12` the value was -31.36%; for `Cc1cnn(CC2CN(C=C3NN=C(c4occc4C)O3)CCO2)c1` (stereo not given), -32.2%.
The value for `COc1ccc(CN2CCC3(CC2)CCN(CC2CC2)C3=O)cc1` was -0.64%; that for `O=C(C1CCCCC1)N1C[C@@H]2CCN(c3cnccn3)C[C@@H]2C1` was 50.17%; that for `Cc1cc(CN2C[C@@H]3CC[C@H]2CN(C2Cc4ccccc4C2)C3)on1` was 17.28%.
Regarding `c1ccc2oc(CCCN3CCOC(Cn4cncn4)C3)nc2c1` (stereo not given), the INHIBITION is reported as 53.11%.
For `CC(C)(C)c1n[nH]cc1CNC1CCC(OCC(F)(F)F)CC1` (stereo not given) the value was -8.63%.

The values above are taken from ChEMBL document CHEMBL4513216, “Probing the Open Global Health Chemical Diversity Library for Multistage-Active Starting Points for Next-Generation Antimalarials” (ACS Infect Dis, 2020).
